From PubChem BioAssay
Shown are actives, neighbours in structure and some others; about 21% of the full set was active somewhere.
NS1 function inh: qHTS Assay for Inhibitors of Influenza NS1 Protein Function. Potency, µM (highest dose often 46.1 µM), for the others: at the top dose activity, positive = more growth. actives 0.4% (n = 270,000). AID 2326, 2010; calls by dose curve; further: potency means the concentration at half of the fitted maximal effect; actives are rising curves; nearly all actives have a fitted effect of over 50% in size
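Read-out: OD600 growth recovery of NS1-expressing budding yeast. Cells grown overnight at 30C in -URA glucose medium, washed, resuspended and diluted 1:100 in 2% galactose assay medium, pH 6.0. Same strain lacking NS1 served as positive control.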
Shiga toxin inh: A qHTS for Small Molecule Inhibitors of Shiga Toxin; Vero cells, Shiga toxin protein synthesis inhibition reporter; inhibition, % at 38.7 µM; actives 9.2% (n = 290,000); AID 2315, 2010; in the data active means inhibition mostly above about 28%, no sharp cut-off; inactive means mostly below about 43%; further: 0% is about no effect
CHX counter: Cycloheximide Counterscreen for Small Molecule Inhibitors of Shiga Toxin | max response, % | cell reporter, cycloheximide protein synthesis inhibition counterscreen | actives 12% (n = 300,000); in the data active means max response mostly above about 13%, no sharp cut-off; inactive means mostly below about 14%; further: read at 38.3 µM for the half of the compounds with a filed dose; 0% is about no effect
Pf growth 96h: Primary qHTS for delayed death inhibitors of the malarial parasite plastid, 96 hour incubation. P. falciparum luciferase reporter growth, 96 h. Potency, µM (titrated, usually from 28.7 µM), for inactives: at the highest dose activity change, negative = inhibition, hits mostly inhibitors. actives 6.9% (n = 320,000). AID 504834, 2011; further: potency means the concentration at half of the fitted maximal effect; on the % scale 0 is the no-effect control and ±100 the full control effect
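P. falciparum expressing integrated firefly luciferase, in erythrocytes at 2% hematocrit, 0.05% parasitemia, incubated with compounds 96 h at 37 C, 5% CO2. Growth inhibition read as loss of luminescence; two-generation exposure targets delayed-death apicoplast inhibitors.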
Giardia FBPA inh: qHTS Assay for Inhibitors of Fructose-1,6-bisphosphate Aldolase from Giardia Lamblia; A8B2U2; purified Giardia FBPA; Potency, µM (top dose mostly 59.6 µM), for the others: at the highest dose activity, negative = inhibition, hits mostly inhibitors; actives 0.71% (n = 290,000); further: potency means the concentration at half of the fitted maximal effect; on the % scale 0 is the no-effect control and ±100 the full control effect; nearly all actives have a fitted effect of over 55% in size
Target sequence (A8B2U2 whole entry, looked up): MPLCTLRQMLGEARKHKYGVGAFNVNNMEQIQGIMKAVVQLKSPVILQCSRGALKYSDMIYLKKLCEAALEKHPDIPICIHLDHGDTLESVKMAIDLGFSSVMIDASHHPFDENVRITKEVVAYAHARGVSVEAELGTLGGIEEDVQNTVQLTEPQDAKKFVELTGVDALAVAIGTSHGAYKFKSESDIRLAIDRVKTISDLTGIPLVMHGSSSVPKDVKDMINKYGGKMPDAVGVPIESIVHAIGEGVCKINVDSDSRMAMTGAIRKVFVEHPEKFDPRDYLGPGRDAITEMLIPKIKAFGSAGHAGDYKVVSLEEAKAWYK
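Giardia FBPA (40 nM reagent) was preincubated 10 min at RT with compound (up to 57.5 uM final), then substrate plus GAPDH/TPI/NAD/arsenate coupling system with diaphorase/resazurin was added; resorufin fluorescence (525/598 nm) was read after 20 min.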
Pf growth 48h: Primary qHTS for delayed death inhibitors of the malarial parasite plastid, 48 hour incubation; P. falciparum luciferase growth in erythrocytes, 48 h; Potency, µM (top dose mostly 28.7 µM), for the others: at the highest dose activity change, negative = inhibition, most hits filed as inhibitors; actives 5.9% (n = 310,000); further: potency means the concentration at half of the fitted maximal effect; on the % scale 0 is the no-effect control and ±100 the full control effect
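A one-generation exposure of luciferase-tagged malaria parasites in RPMI 1640/Albumax erythrocyte culture, 37 C and 5% CO2. Inhibition is inferred from decreased luminescence after adding detection reagent.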
An asterisk follows results filed as active; ? = inconclusive; . = not tested or not shown. Unless noted, the call rests on the fitted dose curve; in most records, active means well fitted curve in the direction sought with a large enough effect; inconclusive means small, poorly fitted or top-dose-only effect, or another doubt; inactive means no such curve, though single readings can be large; an effect the other way counts as inactive or inconclusive.

SMILES	NS1 function inh	Shiga toxin inh	CHX counter	Pf growth 96h	Giardia FBPA inh	Pf growth 48h
COc1ccc(N2CCN(c3cc(C)c4ccc(O)cc4n3)CC2)cc1	-31.4%	17.3	0.6	125.9%	3.8%	13.1µM*
CC(=O)c1cccc(S(=O)(=O)N2CCCC(c3nc4c(nnn4Cc4ccc(C)cc4)c(=O)[nH]3)C2)c1 (stereo unspecified)	11.9%	-13.9	-0.9	28.5%	5.3%	?
Cc1nn(C)cc1C(C)NCc1c(C(=O)N2CCCCCCC2)nc2ccc(Cl)cn12 (stereo unspecified)	-5.0%	-7.8	-2.2	24.6%	-0.6%	-23.3%
O=C1c2ccccc2C(=O)N1CCOc1ccccc1Br	-16.1%	72.6*	42.4*	20.2%	.	21.5%
Cn1c(-c2ccc(F)cc2)cnc1SCC(=O)Nc1ccccc1N1CCOCC1	-6.5%	56.0*	27.2*	.	8.2%	-38.6%
CSc1nnc(CCNC(=O)OC(C)(C)C)o1	-0.4%	54.1*	13.0	-3.0%	3.7%	29.0%
CSc1cc(/C=N/O)c(SC)s1	-1.0%	1.7	-0.7	22.9%	-3.2%	-4.0%
CCCCOP(=O)(c1ccc(N(C)C)cc1)C(Nc1ccccc1)c1ccccc1 (stereo unspecified)	-8.8%	11.6	-0.4	14.7µM*	1.0%	?
CCc1cccc(C)c1NC(=S)N(CCN(C)C)C(C)c1ccco1 (stereo unspecified)	-1.9%	-6.8	-2.6	?	0.5%	-13.8%
COc1ccc(S(=O)(=O)NCC2CCC(C(=O)O)CC2)cc1 (stereo unspecified)	?	1.4	-7.2	-13.8%	0.6%	2.9%
N/C(=N\OC(=O)Nc1ccccc1)c1ncc(C(F)(F)F)cc1Cl	-11.0%	52.9*	19.6*	8.3%	-0.8%	.
O=C(CSc1nc2ccccc2c(=O)n1CCCN1CCOCC1)Nc1cccc(S(=O)(=O)N2CCCCCC2)c1	-2.2%	1.9	-4.2	0.522µM*	5.7%	0.522µM*
N#Cc1nc(-c2ccc(OCc3ccc(Cl)cc3)cc2)oc1NCCCn1ccnc1	?	52.2	6.7	?	7.8%	2.33µM*
CSc1nnc(CCCCCCCCc2nnc(SC)o2)o1	3.5%	-6.8	-3.7	13.1µM*	6.0%	?
Cc1ccccc1OCC(O)Cn1c(Br)nc2c1c(=O)n(C)c(=O)n2C (stereo unspecified)	-11.7%	2.0	-4.0	?	-2.8%	13.8%
CC(C)N1CCC(N2CCN(Cc3cnc(-c4ccccc4)s3)CC2CCO)CC1 (stereo unspecified)	1.7%	-6.0	-2.7	?	0.5%	-5.1%
O=c1[nH]c(/C(Cl)=C/c2c(F)cccc2Cl)nc2cc(Cl)ccc12	0.0%	-8.5	0.2	48.1%	6.8%	-13.7%
N#Cc1ccccc1OCC(=O)OCC(=O)Nc1ccc2c(c1)OCO2	.	.	.	6.9%	.	-5.8%
CCCCOc1ncnc2c1[nH]c1ccc(OCC)cc12	-10.4%	8.6	11.7	4.5%	7.5%	32.2%
COC(=O)[C@@]12CCCCN1[C@H](c1ccc(-c3ccc(OC)cc3)cc1)[C@H]1C(=O)N(C)C(=O)[C@H]12	.	.	.	-26.0%	.	?
CC(=O)Nc1ccc2nc(NC(=O)c3ccc([N+](=O)[O-])s3)sc2c1	0.9%	25.7	14.9	-2.1%	14.4%	?
CC1=C(C(=O)Nc2ccc(C)cc2)C(c2ccco2)NC(=O)N1 (stereo unspecified)	5.2%	1.3	-1.9	?	4.7%	-6.4%
C=CCN(CC=C)C(=S)NC(=O)Cc1cccc2ccccc12	-6.3%	6.5	3.8	4.15µM*	-22.8%	?
O=C(COC(=O)CCN1C(=O)C2CC=CCC2C1=O)Nc1ccc(Cl)cc1F (stereo unspecified)	.	.	.	-24.5%	.	-9.5%
CC1CCC(C(C)C)C(OCC[N+](C)(C)C)C1 (stereo unspecified)	0.2%	-8.8	-2.8	14.8%	4.4%	3.7µM*
Cc1ccc(C)c(Cn2nnc3c(=O)[nH]c(C4CCCN(C(=O)C5CCCCC5)C4)nc32)c1 (stereo unspecified)	-11.9%	-12.7	-3.8	2.6%	4.7%	6.57µM*
O=C(NCCCn1ccnc1)c1ccc(Br)o1	4.2%	18.1	-3.0	19.9%	9.1%	.
CCOC(=O)CNC(=O)c1cc(-c2ccccn2)nc2c(C)c(Cl)ccc12	3.4%	-6.1	-3.9	20.2%	-1.5%	7.3%
O=C(CCC1CCCC1)Nc1cc(C(F)(F)F)ccc1N1CCOCC1	.	.	.	13.1µM*	.	11.7µM*
